BLM inh: inhibitors of human Bloom syndrome helicase BLM. AID 2528. recombinant BLM DNA unwinding, fluorescence dequenching. actives 0.2% (n = 350,000). Potency, µM (highest dose often 56.1 µM), for the others: top-dose activity change, negative = inhibition, usual class: inhibitors;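 also: plate controls were vehicle for no effect and no enzyme for full effect; nearly all actives have a fitted effect of over 35% in size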
RECQ1 helicase: inhibitors of human RECQ1 DNA helicase; P46063; RECQ1 DNA unwinding, red fluorescence kinetic read; Potency, µM (doses to about 57.3 µM), for inactives: top-dose activity, negative = inhibition, hits mostly inhibitors; actives 0.54% (n = 240,000);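 also: plate controls were vehicle for no effect and no enzyme for full effect; nearly all actives have a fitted effect of over 30% in size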
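50 nM RECQ1T1 preincubated 15 min with compound in Tris pH 8.0 buffer with MgCl2, DTT, Tween-20 and 2.5 ug/ml poly(dI-dC); started with 200 nM TAMRA/BHQ-2 forked duplex and 2 mM ATP. Unwinding read as fluorescence (525/598 nm), two reads 2 h apart.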
KAT2A inh: blocks human GCN5L2 histone acetyltransferase | Q92830 | actives 0.21% (n = 390,000) | GCN5L2 HAT assay, ThioGlo1 CoA-SH fluorescence | Potency, µM (doses to about 58.9 µM), without a hit: at the highest dose activity change, negative = inhibition, usual class: inhibitors
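GCN5L2 (20 nM) in 50mM HEPES pH 7.5, 0.1mM EDTA, 0.01% Tween-20 preincubated 15 min with compounds at room temperature. Reaction started with H3(1-25) 75uM, acetyl-CoA 70uM, ThioGlo1 50uM; CoA-thiol fluorescence (Ex340/Em540) read at 0 and 20 min.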
TDP1 inh: TDP1 (human) enzyme inhibition. Q9NUW8. recombinant TDP1, AlphaScreen DNA substrate cleavage. Potency, µM (doses to about 130 µM), without a hit: top-dose activity change, negative = inhibition, most hits filed as inhibitors. actives 0.28% (n = 350,000); also: nearly all actives have a fitted effect of over 40% in size
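Tdp1 1 nM final; 15 min RT w/ cpd; substrate 15 nM, 5 min; beads 10 ug/ml, 10 min; AlphaScreen read. Neg ctrl: no enzyme.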
Lamin A splicing: changes lamin A minigene splicing in HeLa cells. Potency, µM (doses to about 46.1 µM), inactives show at the top dose ratio change, negative = inhibition, actives largely listed as inhibitors. AID 1487. actives 0.01% (n = 200,000). HeLa LMNA splicing GFP/RFP minigene ratio, 48 h; active = well fitted inhibition curve with a large enough effect in the signal ratio, with a control signal flat, not every such curve was filed as active; inconclusive = small, poorly fitted or top-dose-only effect, or effect the other way, or a change in a side signal; the % refers to the signal ratio
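Read-out is the ratio of GFP to DsRed2 object intensity, acquired by 488 nm laser-scanning cytometry on HeLa lamin A-EGFP minigene reporter cells. Compound incubation 48 hrs at 37 °C in Opti-MEM with 2% FBS; DMSO 0.5% final.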
APE1 inh-1: blocks human APE1 abasic DNA cleavage; P27695; recombinant APE1, TAMRA/BHQ-2 abasic DNA cleavage fluorescence; Potency, µM (top dose mostly 65.8 µM), inactives show at the top dose activity change, negative = inhibition, usual class: inhibitors; actives 0.35% (n = 350,000);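 also: plate controls were vehicle for no effect and reference inhibitor for full effect; nearly all actives have a fitted effect of over 55% in size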
Target sequence (P27695 whole entry, looked up): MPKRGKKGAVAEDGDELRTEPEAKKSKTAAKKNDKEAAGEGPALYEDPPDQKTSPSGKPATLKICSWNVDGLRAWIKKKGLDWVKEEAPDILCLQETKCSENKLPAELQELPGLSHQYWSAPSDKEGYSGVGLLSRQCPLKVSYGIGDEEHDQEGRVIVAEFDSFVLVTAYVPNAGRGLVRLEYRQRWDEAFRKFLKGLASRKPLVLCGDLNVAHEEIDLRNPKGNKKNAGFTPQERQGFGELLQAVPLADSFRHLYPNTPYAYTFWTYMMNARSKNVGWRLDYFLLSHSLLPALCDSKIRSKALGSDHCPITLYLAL
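Activity was derived from the fluorescence gain between first and third kinetic reads (60 s intervals, ex 525/em 598 nm) after 50 nM THF-abasic TAMRA/BHQ-2 duplex was added to 0.75 nM APE1 preincubated 15 min with compound.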
APE1 dye cs: counter-screen for APE1 inhibitors: DNA dye displacement | DNA fluorescent dye displacement counterscreen, fluorescence | Potency, µM (series often up to 28.5 µM), for the others: top-dose activity change, negative = inhibition, actives largely listed as inhibitors | actives 7% (n = 480) | AID 2564 | shares compounds with APE1 inh-1;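 also: loss of thiazole orange fluorescence as the dye is displaced from duplex DNA; 0% = ThO with dsDNA and no compound and -100% = ThO without dsDNA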
EndoIV counter: Endo IV (E. coli) inhibition counter-screen. shares compounds with APE1 inh-1. E. coli Endo IV, fluorogenic AP-site DNA cleavage. Potency, µM (highest dose often 27.1 µM), inactives show at the top dose activity change, negative = inhibition, most hits filed as inhibitors. actives 4% (n = 560);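 also: plate controls were uninhibited enzyme wells for no effect and no enzyme buffer wells for full effect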
APE1 inh-2: confirmation of inhibitors of human APE1 endonuclease. Potency, µM (series often up to 57.1 µM), for the others: top-dose activity change, negative = inhibition, most hits filed as inhibitors. shares compounds with APE1 inh-1. actives 44% (n = 750). AID 2572. purified APE1, fluorogenic abasic-site DNA cleavage; also: nearly all actives have a fitted effect of over 30% in size
APE1 FP inh: APE1 (human) DNA binding inhibition, fluorescence polarization. shares compounds with APE1 inh-1. APE1 binding to TAMRA-labelled double-stranded DNA, fluorescence polarization displacement. Potency, µM (top dose mostly 28.5 µM), for the others: top-dose activity, negative = inhibition, actives largely listed as inhibitors. actives 7% (n = 480)
* hit, by the source's call; i = inactive; ? = inconclusive; nt = not tested or not shown; [ ] = remark or other dose. This is a sample that favours compounds with a hit; in the whole collection about 0.9% have one here. Unless noted, calls follow the shape of the dose curve; as a rule, active = well fitted curve in the direction sought with a large enough effect; inconclusive = small, poorly fitted or top-dose-only effect, or another doubt; inactive = no such curve, though single readings can be large; an effect the other way counts as inactive or inconclusive. Unless noted, % is scaled to controls: 0 for no effect and ±100 for the full control effect; potency is read from the fitted curve at half-maximal effect.

SMILES	BLM inh	RECQ1 helicase	KAT2A inh	TDP1 inh	Lamin A splicing	APE1 inh-1	APE1 dye cs	EndoIV counter	APE1 inh-2	APE1 FP inh
O=C1CC(=O)N(Cc2cccs2)C(=O)N1	0%	i	4%	-9%	0%	-5%	nt	nt	nt	nt
COc1ccc(OC)c(-c2csc(N(Cc3ccco3)C(=O)c3ccco3)n2)c1	-16%	-7%	-8%	5%	nt	?	-11%	?	?	-3%
CCCN1CCC(=O)N(C(CSc2ccc(OC)cc2)c2ccccc2)CC1 (configuration not stated)	4%	-3%	nt	9%	nt	-3%	nt	nt	nt	nt
COc1ccc(/C=N/NC(=O)c2cccc(NC(=O)c3ccc(F)cc3)c2)c(C(=O)O)c1OC	-12%	i	-7%	50µM*	nt	15%	nt	nt	-9%	nt
OCc1ccc(-c2ccc(-c3ccc(CO)s3)o2)s1	-3%	i	?	11%	nt	-8%	nt	nt	nt	nt
O=C(O)Cc1ccc(NC(=O)C2CC=CCC2C(=O)O)cc1 (configuration not stated)	-2%	-4%	-9%	45µM*	2%	20µM*	nt	nt	-36%	nt
Cc1ccc(C2(O)C(=O)c3ccccc3C2=O)c(O)c1C	-3%	?	1%	50µM*	nt	3%	nt	nt	?	nt
O=C(O)c1ccc(-n2cccc2/C=C2/NC(=O)N(c3ccccc3)C2=O)cc1	-2%	25µM*	?	nt	nt	2.5µM*	-3%	-11%	4µM*	13µM*
Cc1ccc(C2CC(=O)n3nc(-c4ccc(F)cc4)nc3S2)cc1 (configuration not stated)	-3%	nt	2%	nt	nt	nt	nt	nt	nt	nt
O=C1CNC(=O)/C1=C/c1ccc(O)cc1	1%	1%	-25%	-2%	4%	0.89µM*	1%	-1%	?	11%
CC(C)=CC(=O)Oc1ccc(C(=O)N(C)c2ccccc2I)cc1	-6%	-6%	nt	4%	nt	-4%	nt	nt	nt	nt
O=C(O)c1ccccc1-c1ccc(/C=c2\sc3nc4cc(Br)cnc4n3c2=O)o1	-9%	14µM*	-2%	7.9µM*	-1%	22µM*	20%	17%	8.9µM*	?
Cc1cc([C@](C)(N)C(=O)O)ccc1P(=O)(O)O	0%	-14%	-16%[0.501 µM]	7%[56.1 µM]	nt	0%	nt	nt	nt	nt
Cc1ccnc(NS(=O)(=O)c2ccc(NC(=O)C3C4C=CC(C4)C3C(=O)O)cc2)n1 (configuration not stated)	-7%	-5%	-12%	50µM*	nt	?	nt	nt	-2%	nt
COc1cccc(/C=N/Nc2ccc(S(=O)(=O)O)cc2)c1O	-1%	0%	-7%	?	3%	25µM*	?	-4%	?	-4%
Cc1ccccc1-c1ccc2ncnc(NCc3cccs3)c2c1	-25%	?	?	nt	?	7.1µM*	?	-96%[57.1 µM]	14µM*	46%[57.1 µM]
O=C(CSc1nc2ccccc2[nH]1)NC1CCCC1	-15%	-26%	-13%	45µM*	-4%[46 µM]	?	nt	nt	40µM*	nt
COc1ccc(-c2coc3cc(O)ccc3c2=O)cc1O	-5%	-31%	2%	-1%	nt	?	-7%	6%	-10%[24.4 µM]	-6%
CCN(CC)Cc1c(O)c(Cl)cc2c(C)c(C)c(=O)oc12	-1%	-6%	?	0%	-3%	-2%	nt	nt	nt	nt
CN(Cc1ccccc1)C(=O)[C@H](Cc1ccc2ccccc2c1)NC(=O)[C@@H]1C[C@@H](O)CN1C(=O)c1cn(C)c2ccccc12	-9%	-5%	-12%	13%	nt	-7%	nt	nt	nt	nt
CCn1cc(CCC(=O)O)c(C)n1	4%	-12%	-6%	8%	14%[46 µM]	1%	nt	nt	nt	nt
O=C1/C(=C/C=C/c2ccco2)SC(=S)N1NS(=O)(=O)c1ccccc1	?	3.5µM*	20µM*	nt	nt	2.5µM*	-3%	116%	3.5µM*	?
O=C1CCCc2oc3ccc(NS(=O)(=O)c4cccc5cccnc45)cc3c21	-1%	9%	0%	50µM*	nt	?	nt	nt	?	nt
CC(=O)OC1CC2C(C)(C)C(O)CC[C@@]2(C)C2CC[C@@]3(C)C(c4ccoc4)OC(=O)C4OC43[C@]12C (some centres not stated)	-3%	-6%	-15%	15%[56.1 µM]	?	?	1%[57.1 µM]	1%[57.1 µM]	?	0%[57.1 µM]
Cc1ccc([N+](=O)[O-])cc1-c1ccc(/C=C(\C#N)c2[nH]nc(N)c2C#N)o1	?	32µM*	-3%	-8%	?	?	7.1µM*	-3%	7.1µM*	16%
SMILES	BLM inh	RECQ1 helicase	KAT2A inh	TDP1 inh	Lamin A splicing	APE1 inh-1	APE1 dye cs	EndoIV counter	APE1 inh-2	APE1 FP inh
CCCCC/C=C\C\C=C/C=C/C=C/[C@@H](SC[C@H](NC(=O)CC[C@H](N)C(=O)O)C(=O)NCC(=O)O)[C@@H](O)CCCC(=O)O	nt	-4%	-1%	0%	nt	-4%	nt	nt	nt	nt
O=C(O)CCCN1C(=O)/C(=C\c2ccco2)SC1=S	59%	?	-9%	22µM*	3%[46 µM]	20µM*	-4%	69%	?	-1%
O=C1c2ccccc2C(=O)c2c1cccc2N(CCO)CCO	-6%	nt	-9%	nt	nt	7%	nt	nt	nt	nt
O=c1cc(O)c2ccc(O)cc2o1	0%	i	-2%	-6%	nt	15%	nt	nt	nt	nt
CCOc1ccc(OCC)c(NS(=O)(=O)c2c(C)[nH]c(=O)[nH]c2=O)c1	-7%	nt	-2%	5%	?	nt	nt	nt	nt	nt
O=C(CSc1nnc(-c2cccc(S(=O)(=O)N3CCCC3)c2)n1-c1ccccc1)Nc1ccc(F)cc1	nt	nt	nt	nt	nt	12%	nt	nt	nt	nt

From PubChem BioAssay
